# TRHR PAM: TRH receptor (human) allosteric enhancement. 360,000 compounds, 0.66% hits. TRHR cells, fluo-8 calcium fluorescence, EC20 TRH enhancement. enhancement, % at 2 µM. AID 493056; in the data active = enhancement above about 30%
# Target sequence (P34981 whole entry, looked up): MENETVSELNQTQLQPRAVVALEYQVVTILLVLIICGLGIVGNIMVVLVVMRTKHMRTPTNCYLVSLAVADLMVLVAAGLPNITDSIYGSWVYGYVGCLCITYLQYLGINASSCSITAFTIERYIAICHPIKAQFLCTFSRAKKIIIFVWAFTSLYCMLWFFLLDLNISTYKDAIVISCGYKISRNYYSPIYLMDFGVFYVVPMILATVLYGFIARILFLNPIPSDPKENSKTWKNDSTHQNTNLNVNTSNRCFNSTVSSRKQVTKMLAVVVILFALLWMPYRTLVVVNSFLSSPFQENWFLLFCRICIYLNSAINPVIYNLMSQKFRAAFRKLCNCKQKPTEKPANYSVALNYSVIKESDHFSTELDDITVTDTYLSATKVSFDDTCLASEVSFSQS
#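 TRHR-expressing cells loaded with fluo-8 calcium dye were read kinetically (ex 480/em 530) during compound addition, then stimulated with an EC20 of TRH (10 nM final). Enhancement of the Gq-mediated intracellular calcium response was scored.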
# USP1-UAF1 inh: inhibitors of human USP1/UAF1 deubiquitinase | O94782 | recombinant USP1/UAF1, Ub-Rhodamine cleavage fluorescence | Potency, µM (doses to about 57.1 µM), actives largely listed as inhibitors | 390,000 compounds, 0.23% hits; active = well fitted inhibition curve with a large enough effect; inconclusive = small, poorly fitted or top-dose-only effect; inactive = no such curve, though single readings can be large or run the other way; also: nearly all actives have a fitted effect of over 60% in size
#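 High-throughput fluorogenic screen: 1nM USP1/UAF1 complex, Ub-Rho substrate 150nM final, 50mM HEPES pH 7.8 with 0.5mM EDTA, 0.1 mg/ml BSA, 1mM TCEP and 0.01% Tween-20.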
# TRHR ag: activates the human TRH receptor; P34981; TRHR cells, calcium flux fluo-8, FDSS agonist mode; activation, % at 2 µM; 360,000 compounds, 0.18% hits
#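 In this calcium-flux screen, cells bearing human TRHR are dye-loaded with fluo-8, baselined for 10 cycles, then exposed to library compounds; positive kinetic calcium responses during the agonist phase mark hits, with TRH as control.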
# D1 antagonist: human D1 dopamine receptor antagonism; P21728; HEK293 TREx D1 cells, calcium flux, dopamine EC80; hits give low values; activity change, negative = inhibition, % at 10 µM; 360,000 compounds, 3.2% hits; in the data active = activity change below about -30%
#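 Antagonism measured as reduced calcium response to an EC80 dopamine addition following 180 s compound pre-read; cells were inducible HEK293 Trex D1 plated overnight at 30 C, read kinetically at 1 cycle/sec.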
# D1 agonist: human D1 receptor agonism | P21728 | HEK293 T-REx D1 cells, calcium flux, agonist mode | activation, % at 2 µM | 360,000 compounds, 1% hits | AID 504660
#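 Agonism was scored from calcium flux recorded over 180 s (1 read/s) after pintool compound addition, following a 10-cycle baseline. Cells were inducible force-coupled HEK293 TREx D1, plated overnight at 30 C and loaded with no-wash calcium dye.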
# D1 potentiator: enhances dopamine response at the human D1 receptor | HEK293 TREx D1 cells, calcium flux, dopamine EC20 potentiation | P21728 | 360,000 compounds, 0.036% hits | potentiation, % at 10 µM; in the data active = potentiation above about 30%
# Hits are given with their value; - = inactive; ? = inconclusive; . = no result given; ! = a repeat was not active. Rows were chosen to be rich in hits. Some 4.4% of all compounds tested hit in one or more screens of this group. Rule as the data show it, unless noted: active = activation above about 30%; inactive = the rest.
SMILES,TRHR PAM,USP1-UAF1 inh,TRHR ag,D1 antagonist,D1 agonist,D1 potentiator
CCCCOc1cccc(C(=O)Nc2ccc(N3CCN(CC)CC3)cc2)c1,-,-,-,-51,-,-
C#CCNC(=O)C1=C[C@@H](c2ccc(Br)cc2)C[C@@H](OCc2ccc(CO)cc2)O1,-,-,-,-31,-,-
Cc1ccc(C)c(N2CCN(C(=O)c3cc4c(=O)oc5ccccc5c4s3)CC2)c1,-,-,-,-,-,-
CCCSc1ncc(Cl)c(C(=O)N(Cc2ccccc2)c2ccc(OC)cc2)n1,-,-,-,-36.5,-,-
CSc1nnc(C)c(/C=C/Nc2ccc(F)cc2F)n1,-,-,-,-,-,-
CCOC(=O)C(C)On1c(-c2ccc(Cl)cc2)nc2ccc([N+](=O)[O-])cc21 (centres undefined),-,-,-,-40,-,-
COc1cc(C(=O)Nc2cc3c(cc2C)n(C)c(=O)c(=O)n3C)cc(OC)c1OC,-,-,-,-,-,-
O=C(Nc1cccc(F)c1)Nc1ccccn1,-,-,-,-37.3,-,-
CCc1ccc(/C=C2/SC(=S)N(CCCC(=O)Nc3ccccc3C(=O)O)C2=O)cc1,-,-,-,-32.4,-,-
Cc1ccc(S(=O)(=O)N(CC(=O)Nc2ccc(F)cc2F)Cc2ccc(F)cc2)cc1,-,-,-,-,-,-
O=c1oc2c(O)cccc2cc1-c1nc2ccccc2[nH]1,48,-,199,-,408,-
CCCCOC(=O)c1ccc(Nc2ncnc3[nH]ncc23)cc1,-,-,-,-,-,-
Cc1ccc2c(CC(=O)OC(C)C(=O)NCc3ccc4c(c3)OCO4)coc2c1 (centres undefined),-,-,-,-32,-,-
CCS(=O)(=O)Nc1cccc(C2=NN(C(C)=O)C(c3cccs3)C2)c1 (centres undefined),-,-,-,-47,-,-
O=S(=O)(c1ccccc1)N1CCN(c2nc(-c3ccc(F)cc3)nc3cc(Cl)ccc23)CC1,-,.,-,-,-,-
COCCNCCCCOc1ccc(Br)cc1C,-,-,-,-,-,-
CCN(CC)CCSc1nc2ccccc2n1Cc1ccccc1,-,-,-,-39,-,-
Cc1ccc(N=C(NO)c2cnccc2C(F)(F)F)c(C)c1,32,-,-,-,-,-
CC(=O)N1N=C(c2ccc(Cl)cc2)OC1c1ccc(C(C)C)cc1 (centres undefined),-,-,-,-,-,-
COc1cccc2c1Oc1ncccc1N(C(=O)CCC(=O)NC(C)C)C2,-,-,-,-,-,-
O=C(OCn1ncc(Br)c(Br)c1=O)c1ccccc1Cl,-,-,-,-,-,-
Cc1ccc(S(=O)(=O)N2CCN(Cc3nnc(-c4c(-c5ccccc5)noc4C)o3)CC2)cc1,-,-,-,-42,-,.
Cc1oc2c(cc(NS(=O)(=O)c3ccc(C(C)C)cc3)c3ccccc32)c1C(=O)O,-,28µM!,-,-,-,-
COc1ccc(NC(=O)C(=O)NCC(c2cccnc2)N2CCc3ccccc3C2)cc1 (centres undefined),-,-,-,-40,-,-
C=C(C)Cn1c(SCC(=O)N/N=C/c2cccc(O)c2)nc2ccccc2c1=O,-,-,-,-35,-,-
SMILES,TRHR PAM,USP1-UAF1 inh,TRHR ag,D1 antagonist,D1 agonist,D1 potentiator
NC(=O)CC(NC(=O)c1ccccc1)c1ccc(NCCOc2ccccc2)c([N+](=O)[O-])c1 (centres undefined),-,-,-,-35,-,-
Cc1ccc(OCc2nc3ccccc3n2Cc2ccccc2Cl)cc1,-,-,-,-,-,-
CCCC1(c2ccccc2)NC(=O)N(CC(=O)Nc2cc(OC)cc(OC)c2)C1=O (centres undefined),-,-,-,-,35,.
Cc1cc(C(=O)NN=C2CCCCC2)c2ccccc2n1,-,-,-,-89,-,-
COc1ccc(NC(=O)Nc2ccccc2OC)cc1,-,-,-,.,-,-
Cc1ccc(NC(=O)CCCn2nc(C)c3sc4ccccc4c3c2=O)c(Cl)c1,-,-,-,-45,-,-
CC(OC(=O)Cc1coc2cc3c(cc12)CCC3)C(=O)NCc1ccc2c(c1)OCO2 (centres undefined),-,-,-,.,-,-
C=CCn1c(SCC(=O)N2CCN(C(=O)c3ccco3)CC2)nc2sc(CC)cc2c1=O,-,-,-,-32,-,-
O=C(NCc1ccccc1)c1ccc2oc(=O)n(Cc3ccccc3)c2c1,-,-,-,-,-,-
